Measured values published in PubChem BioAssay (Tox21).
Inconclusive results are not listed. Entries that show only a call come without a potency. The source made the active and inactive calls. Unless noted, calls come from the whole dose curve; as a rule, active = well fitted curve in the direction sought with a large enough effect in the repeat runs; inconclusive = weak or mixed curves; inactive = no such curve, though single readings can be large; an effect the other way counts as inactive or inconclusive.

Experiments:
[1] = qHTS assay to test for compound auto fluorescence at 535 nm (green) in HEK293 cells (AID 720680)
[2] = qHTS assay to test for compound auto fluorescence at 460 nm (blue) in HEK293 cell free culture (AID 720681); note: potency is the fitted concentration of half-maximal effect
Summary of the method: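 Test compounds were pinned into cell-free culture medium (DMEM with 10% FBS) and fluorescence was read directly at Ex/Em 405/460 nm. Signals were expressed as fluorescence equivalents of triamterene, with DMSO vehicle as control.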

[3] = qHTS assay to test for compound auto fluorescence at 535 nm (green) in HEK293 cell free culture (AID 720682)
Summary of the method: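 Each library compound, or DMSO control, is added by pintool to medium alone, comprising DMEM and 10% FBS. Emission at 535 nm following 485 nm excitation is quantified against fluorescein.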

[4] = qHTS assay to test for compound auto fluorescence at 590 nm (red) in HepG2 cell free culture (AID 720684)
Summary of the method: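 Measured in medium alone (MEM containing 10% FBS) following pintool addition of compound; emission at 590 nm with 540 nm excitation, referenced to Rose Bengal sodium.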

[5] = qHTS assay to test for compound auto fluorescence at 460 nm (blue) in HepG2 cell free culture (AID 720685)
Summary of the method: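 Compound (23 nL) or DMSO pinned into cell-free MEM with 10% FBS; blue fluorescence read at 405/460 nm excitation/emission, expressed as auto-fluorescence equivalency to triamterene.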

[6] = qHTS assay to test for compound auto fluorescence at 535 nm (green) in HepG2 cell free culture (AID 720686)
[7] = qHTS assay to test for compound auto fluorescence at 460 nm (blue) in HepG2 cells (AID 720687)
Summary of the method: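 Cells (2,000/well in MEM with 10% FBS) attached overnight at 37 C, then were exposed to compound or DMSO for 1 hr at 37 C, 5% CO2. Fluorescence read at Ex/Em 405/460 nm, expressed as triamterene-equivalent signal.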

[8] = target: Glucocorticoid receptor (Homo sapiens) (UniProt P04150); experiment: qHTS assay to identify small molecule agonists of the glucocorticoid receptor (GR) signaling pathway (AID 720691; active = well fitted activation curve with a large enough effect in the signal ratio in the repeat runs, not every such curve was filed as active; the % refers to the signal ratio); settings: GR-bla HeLa, beta-lactamase reporter ratio, 18 h; activation: at 62.4 µM (top of the series)
Sequence of Glucocorticoid receptor (Homo sapiens) (P04150 whole entry, looked up): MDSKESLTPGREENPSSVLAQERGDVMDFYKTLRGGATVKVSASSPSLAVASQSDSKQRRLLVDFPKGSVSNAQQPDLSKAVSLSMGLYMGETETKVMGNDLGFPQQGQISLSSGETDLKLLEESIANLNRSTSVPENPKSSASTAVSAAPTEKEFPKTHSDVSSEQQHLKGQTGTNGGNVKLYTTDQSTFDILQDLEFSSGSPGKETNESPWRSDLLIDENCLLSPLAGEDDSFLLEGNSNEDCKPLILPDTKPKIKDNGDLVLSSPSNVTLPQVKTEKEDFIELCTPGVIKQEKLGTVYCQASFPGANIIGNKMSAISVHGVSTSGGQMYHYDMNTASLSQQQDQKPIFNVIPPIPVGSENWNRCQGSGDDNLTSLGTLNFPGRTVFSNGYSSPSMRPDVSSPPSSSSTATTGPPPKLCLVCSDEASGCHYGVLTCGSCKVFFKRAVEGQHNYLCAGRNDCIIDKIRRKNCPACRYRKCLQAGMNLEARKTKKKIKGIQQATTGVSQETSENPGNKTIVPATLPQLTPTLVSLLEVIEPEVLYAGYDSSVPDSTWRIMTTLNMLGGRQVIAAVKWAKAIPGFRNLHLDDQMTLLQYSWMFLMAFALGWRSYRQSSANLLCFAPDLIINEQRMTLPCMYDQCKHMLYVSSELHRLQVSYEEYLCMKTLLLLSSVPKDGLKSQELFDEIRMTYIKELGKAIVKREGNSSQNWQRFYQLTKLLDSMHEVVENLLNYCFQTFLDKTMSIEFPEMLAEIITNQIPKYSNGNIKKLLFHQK
Summary of the method: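 Fluorescence intensity from LiveBLAzer B/G FRET substrate (2 h, room temperature) reports beta-lactamase expression driven by the glucocorticoid response element in GR-bla HeLa cells after 18 h compound exposure at 37 C.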

[9] = target: Glucocorticoid receptor (Homo sapiens) (UniProt P04150); experiment: qHTS assay to identify small molecule antagonists of the glucocorticoid receptor (GR) signaling pathway (AID 720692; active = well fitted inhibition curve with a large enough effect in the signal ratio in the repeat runs, not every such curve was filed as active; the % refers to the signal ratio; note: potency is the fitted concentration of half-maximal effect)
Summary of the method: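 HeLa GR-bla cells; cmpd + dex 5 nM final, 18 h 37 C; LiveBLAzer B/G FRET substrate 2 h RT; fluorescence intensity read. Antagonist mode, qHTS.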

[10] = qHTS assay to identify small molecule antagonists of the glucocorticoid receptor (GR) signaling pathway - cell viability counter screen (AID 720693); note: nearly all actives have a fitted effect of over 55% in size
[11] = qHTS assay for identifying genotoxic compounds that show differential cytotoxicity against isogenic chicken DT40 cell lines with known DNA damage response pathways - wild type cell line (AID 743012); note: nearly all actives have a fitted effect of over 60% in size; note: potency is the fitted concentration of half-maximal effect
Summary of the method: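 Wild type DT40, 300 cells/well, ~0.5 h settle at 37 C/5% CO2; compounds in DMSO added by pintool; 40 h at 37 C/5% CO2; CellTiter-Glo, 30 min RT; luminescence.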

[12] = qHTS assay for identifying genotoxic compounds that show differential cytotoxicity against isogenic chicken DT40 cell lines with known DNA damage response pathways - Rev3 mutant cell line (AID 743014); note: nearly all actives have a fitted effect of over 55% in size; note: potency is the fitted concentration of half-maximal effect
[13] = qHTS assay for identifying genotoxic compounds that show differential cytotoxicity against isogenic chicken DT40 cell lines with known DNA damage response pathways - Rad54/Ku70 mutant cell line (AID 743015); note: nearly all actives have a fitted effect of over 60% in size; note: potency is the fitted concentration of half-maximal effect
[14] = target: Androgen receptor (Homo sapiens) (UniProt P10275); experiment: qHTS assay to identify small molecule agonists of the androgen receptor (AR) signaling pathway (AID 743036; active = well fitted activation curve with a large enough effect in the signal ratio in the repeat runs, with a control signal flat, not every such curve was filed as active; the % refers to the signal ratio; note: potency is the fitted concentration of half-maximal effect)
Sequence of Androgen receptor (Homo sapiens) (P10275 whole entry, looked up): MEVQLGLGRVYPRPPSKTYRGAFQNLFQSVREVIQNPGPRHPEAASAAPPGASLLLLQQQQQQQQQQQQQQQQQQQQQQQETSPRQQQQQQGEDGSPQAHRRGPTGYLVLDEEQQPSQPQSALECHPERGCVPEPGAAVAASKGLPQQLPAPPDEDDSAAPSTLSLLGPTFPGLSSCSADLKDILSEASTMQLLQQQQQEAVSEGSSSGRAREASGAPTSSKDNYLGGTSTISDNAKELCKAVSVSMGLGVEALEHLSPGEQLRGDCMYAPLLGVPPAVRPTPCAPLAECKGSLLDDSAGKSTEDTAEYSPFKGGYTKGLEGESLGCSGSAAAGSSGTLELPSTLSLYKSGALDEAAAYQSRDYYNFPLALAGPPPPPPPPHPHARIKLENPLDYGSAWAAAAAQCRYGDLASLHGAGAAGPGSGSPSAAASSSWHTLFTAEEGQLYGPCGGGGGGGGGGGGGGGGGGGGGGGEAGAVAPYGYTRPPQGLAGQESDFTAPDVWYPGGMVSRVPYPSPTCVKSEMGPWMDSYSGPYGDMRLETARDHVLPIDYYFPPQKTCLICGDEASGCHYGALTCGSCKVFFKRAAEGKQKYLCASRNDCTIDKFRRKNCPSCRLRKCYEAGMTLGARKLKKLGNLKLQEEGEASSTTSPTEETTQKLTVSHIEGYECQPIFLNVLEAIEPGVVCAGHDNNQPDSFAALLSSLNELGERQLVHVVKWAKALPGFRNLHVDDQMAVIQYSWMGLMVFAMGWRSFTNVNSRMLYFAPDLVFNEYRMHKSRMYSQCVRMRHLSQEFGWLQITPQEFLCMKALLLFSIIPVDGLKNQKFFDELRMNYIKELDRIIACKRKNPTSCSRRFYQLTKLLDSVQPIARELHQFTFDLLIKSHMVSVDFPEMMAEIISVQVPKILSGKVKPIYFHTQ
Summary of the method: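 Following a 4 h settling period, AR-UAS-bla HEK293 cells were dosed with compounds for 16 h at 37C. A 2 h room-temperature incubation with LiveBLAzer B/G FRET substrate preceded the fluorescence measurement.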

[15] = target: Androgen receptor (Homo sapiens) (UniProt P10275); experiment: qHTS assay to identify small molecule agonists of the androgen receptor (AR) signaling pathway using the MDA cell line (AID 743040; note: nearly all actives have a fitted effect of over 20% in size; note: potency is the fitted concentration of half-maximal effect)
Summary of the method: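 Luminescence from ONE-Glo, read after 30 min at room temperature, reflects MMTV-driven luciferase in MDA-kb2 cells (AR- and GR-responsive). Treatment lasted 16 h at 37C, 0% CO2.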

[16] = qHTS assay to identify small molecule antagonists of the androgen receptor (AR) signaling pathway using the MDA cell line - cell viability counter screen (AID 743041; note: nearly all actives have a fitted effect of over 45% in size)
Summary of the method: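 Viability counter screen run alongside the AR antagonist reporter: cells seeded 5 h before compound, R1881 added, 16 h incubation at 37C without CO2, fluorescent CellTiter-Fluor signal quantified.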

[17] = target: Androgen receptor (Homo sapiens) (UniProt P10275); experiment: qHTS assay to identify small molecule antagonists of the androgen receptor (AR) signaling pathway using the MDA cell line (AID 743042; note: nearly all actives have a fitted effect of over 55% in size)
Summary of the method: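 MDA-kb2 cells (human breast carcinoma, stably carrying an MMTV-luciferase reporter responsive to AR and GR) were plated at 3,000 cells/well and preincubated 5 hr at 37C, then given compound plus R1881 agonist for 16 h. ONE-Glo luminescence was read.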

[18] = qHTS assay to test for compound auto fluorescence at 590 nm (red) in HEK293 cell free culture (AID 720683)
Summary of the method: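 Tox21 10K library compounds were pinned into cell-free DMEM with 10% FBS and fluorescence was read at excitation 540 nm. Activity is expressed as Rose Bengal sodium equivalency.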

[19] = qHTS assay to identify small molecule antagonists of the androgen receptor (AR) signaling pathway - cell viability counter screen (AID 743033; note: nearly all actives have a fitted effect of over 45% in size)

Structure (SMILES): O=C(Cc1cccs1)N[C@@H]1C(=O)N2C(C(=O)[O-])=C(C[n+]3ccccc3)CS[C@H]12
- Potency [1]: inactive
- Potency [2]: inactive
- Potency [3]: inactive
- Potency [4]: inactive
- outcome [5]: inactive
- Potency [6]: inactive
- outcome [7]: inactive
- Potency [8]: inactive
- Potency [9]: inactive
- Potency [10]: inactive
- Potency [11]: inactive
- Potency [12]: inactive
- Potency [13]: inactive
- Potency [14]: inactive
- Potency [15]: inactive
- Potency [16]: inactive
- Potency [17]: inactive

Structure (SMILES): C[C@H](O)[C@H](O)[C@H]1CNc2nc(N)[nH]c(=O)c2N1
- Potency [1]: inactive
- Potency [2]: 12.6 µM (active)
- Potency [3]: inactive
- Potency [18]: inactive
- Potency [4]: inactive
- Potency [6]: inactive
- Potency [8]: inactive
- Potency [9]: inactive
- Potency [10]: inactive
- Potency [11]: inactive
- Potency [12]: inactive
- Potency [13]: inactive
- Potency [19]: inactive
- Potency [16]: inactive

Structure (SMILES): COc1ccc(-c2noc(CC(=O)O)c2-c2ccc(OC)cc2)cc1
- Potency [1]: inactive
- Potency [2]: inactive
- Potency [3]: inactive
- Potency [18]: inactive
- Potency [4]: inactive
- Potency [6]: inactive
- outcome [7]: inactive
- Potency [8]: inactive
- Potency [9]: inactive
- Potency [10]: inactive
- Potency [13]: inactive
- Potency [19]: inactive
- Potency [16]: inactive
- Potency [17]: inactive

Structure (SMILES): CCOc1cc(-c2nccc3cc(OC)c(OC)cc23)cc(OCC)c1OCC
- Potency [1]: inactive
- Potency [2]: inactive
- Potency [3]: inactive
- Potency [4]: inactive
- outcome [5]: inactive
- Potency [6]: inactive
- outcome [7]: inactive
- Potency [8]: inactive
- Potency [9]: inactive
- Potency [10]: inactive
- Potency [11]: 4.22 µM (active)
- Potency [12]: 6.68 µM (active)
- Potency [13]: 8.41 µM (active)
- Potency [19]: inactive
- Potency [16]: inactive

Structure (SMILES): CCCCCCCCCCCCCCCCCCCCCCO
- Potency [1]: inactive
- Potency [2]: inactive
- Potency [3]: inactive
- Potency [4]: inactive
- outcome [5]: inactive
- Potency [6]: inactive
- outcome [7]: inactive
- Potency [8]: inactive
- Potency [9]: inactive
- Potency [10]: inactive
- Potency [11]: inactive
- Potency [12]: inactive
- Potency [13]: inactive
- Potency [19]: inactive
- Potency [16]: inactive

Structure (SMILES): CN(C)C=Nc1c(I)cc(I)c(CCC(=O)O)c1I
- Potency [1]: inactive
- Potency [2]: inactive
- Potency [3]: inactive
- Potency [18]: inactive
- Potency [4]: inactive
- Potency [6]: inactive
- outcome [7]: inactive
- Potency [10]: inactive
- Potency [11]: inactive
- Potency [13]: inactive
- Potency [19]: inactive
- Potency [16]: inactive

Structure (SMILES): CC(=O)OC[C@H]1O[C@@H](O[C@H]2[C@H](O)[C@@H](OC(=O)c3ccccc3C(=O)O)[C@H](O)O[C@@H]2COC(C)=O)[C@H](O)[C@@H](OC(=O)c2ccccc2C(=O)O)[C@@H]1O
- Potency [1]: inactive
- Potency [2]: inactive
- Potency [3]: inactive
- Potency [18]: inactive
- Potency [4]: inactive
- Potency [6]: inactive
- outcome [7]: inactive
- Potency [8]: inactive
- Potency [9]: inactive
- Potency [10]: inactive
- Potency [11]: inactive
- Potency [12]: inactive
- Potency [19]: inactive
- Potency [16]: inactive

Structure (SMILES): CO[C@H]1C[C@H](O[C@@H]2/C(C)=C/C[C@@H]3C[C@@H](C[C@]4(CC[C@H](C)[C@@H](C5CCCCC5)O4)O3)OC(=O)[C@@H]3C=C(C)/C(=N/O)[C@H]4OC/C(=C\C=C\[C@@H]2C)[C@]43O)O[C@@H](C)[C@@H]1O
- Potency [1]: inactive
- Potency [2]: inactive
- Potency [3]: inactive
- Potency [4]: inactive
- outcome [5]: inactive
- Potency [6]: inactive
- outcome [7]: inactive
- Potency [8]: inactive
- Potency [9]: inactive
- Potency [10]: inactive
- Potency [11]: inactive
- Potency [12]: inactive
- Potency [13]: inactive
- Potency [19]: inactive
- Potency [16]: inactive

Structure (SMILES): CCCCCCCCCCCCCCCCCC(=O)OCCO
- Potency [1]: inactive
- Potency [2]: inactive
- Potency [3]: inactive
- Potency [4]: inactive
- outcome [5]: inactive
- Potency [6]: inactive
- outcome [7]: inactive
- Potency [8]: inactive
- Potency [9]: inactive
- Potency [10]: inactive
- Potency [11]: inactive
- Potency [12]: inactive
- Potency [13]: inactive
- Potency [19]: inactive
- Potency [16]: inactive

Structure (SMILES): CC(C)N1CCN(c2ccc(OC[C@H]3CO[C@](Cn4cncn4)(c4ccc(Cl)cc4Cl)O3)cc2)CC1
- Potency [1]: inactive
- Potency [2]: inactive
- Potency [3]: inactive
- Potency [18]: inactive
- Potency [4]: inactive
- Potency [6]: inactive
- outcome [7]: inactive
- Potency [11]: 4.52 µM (active)
- Potency [12]: 5.07 µM (active)
- Potency [13]: 6.39 µM (active)
- Potency [19]: inactive
- Potency [16]: inactive

Structure (SMILES): CCC(=O)Oc1ccc2c(c1)CC[C@@H]1[C@@H]2CC[C@]2(C)[C@@H](OC(=O)CC)CC[C@@H]12
- Potency [1]: inactive
- Potency [2]: inactive
- Potency [3]: inactive
- Potency [18]: inactive
- Potency [4]: inactive
- Potency [6]: inactive
- outcome [7]: inactive
- Potency [8]: inactive
- Potency [9]: 4.25 µM (active)
- Potency [10]: inactive
- Potency [14]: 2.39 µM (active)
- Potency [15]: 1.19 µM (active)
- Potency [16]: inactive

Structure (SMILES): Cc1cccc(C)c1Nc1ncccc1C(=O)O
- Potency [1]: inactive
- Potency [2]: inactive
- Potency [3]: inactive
- Potency [18]: inactive
- Potency [4]: inactive
- Potency [6]: inactive
- outcome [7]: inactive
- Potency [8]: inactive
- Potency [10]: inactive
- Potency [11]: inactive
- Potency [12]: inactive
- Potency [13]: inactive
- Potency [19]: inactive
- Potency [15]: inactive
- Potency [16]: inactive
- Potency [17]: inactive

Structure (SMILES): FCOC(C(F)(F)F)C(F)(F)F
- Potency [1]: inactive
- Potency [2]: inactive
- Potency [3]: inactive
- Potency [4]: inactive
- outcome [5]: inactive
- Potency [6]: inactive
- outcome [7]: inactive
- Potency [8]: inactive
- Potency [9]: inactive
- Potency [10]: inactive
- Potency [11]: inactive
- Potency [12]: inactive
- Potency [16]: inactive

Structure (SMILES): CC(C)(C)CC(=O)OCC(=O)[C@@]12OC(C)(C)O[C@@H]1C[C@H]1[C@@H]3CCC4=CC(=O)C=C[C@]4(C)[C@@]3(F)[C@@H](O)C[C@@]12C
- Potency [1]: inactive
- Potency [2]: inactive
- Potency [3]: inactive
- Potency [4]: inactive
- outcome [5]: inactive
- Potency [6]: inactive
- outcome [7]: inactive
- Potency [10]: inactive
- Potency [11]: inactive
- Potency [12]: inactive
- Potency [13]: inactive
- Potency [19]: inactive
- Potency [16]: inactive

Structure (SMILES): C#C[C@]1(O)CC[C@H]2[C@@H]3CCC4=CCCC[C@@H]4[C@H]3C(=C)C[C@@]21CC
- Potency [1]: inactive
- Potency [2]: inactive
- Potency [3]: inactive
- Potency [4]: inactive
- outcome [5]: inactive
- Potency [6]: inactive
- outcome [7]: inactive
- Potency [11]: 13.3 µM (active)
- Potency [12]: 15 µM (active)
- Potency [13]: 21.1 µM (active)
- Potency [19]: inactive
- Potency [16]: inactive
